Where “and” joins values, the source holds several entries; their conditions need not be identical. Equal values may be shown once. Compounds without any hit were thinned out: in the full panel of roughly 79,000, 15% have a hit. Where a structure was tested more than once in an assay, its records may differ in their call. Calls of active or inactive are those of the source. No stated cut-off is given here; in the data, active means growth inhibition above about 70%; inactive means the rest.
What was measured:
[1] = NCI Yeast Anticancer Drug Screen. Data for the wt2 strain (AID 169);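 further: 0% = growth of vehicle-treated yeast cultures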; settings: S. cerevisiae wt2 strain growth inhibition, stronger effect = higher value
Summary of the method: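 The panel's yeast strains carry defined changes in DNA repair or cell cycle genes. Each strain is grown with compound, and growth loss is scored relative to vehicle.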

[2] = NCI Yeast Anticancer Drug Screen. Data for the mlh1 strain (AID 171);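 further: 0% = growth of vehicle-treated control cultures of the same strain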; settings: S. cerevisiae mlh1 strain growth inhibition, stronger effect = higher value
Summary of the method: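 Inhibition values reflect reduced yeast growth in the presence of compound, referenced to vehicle controls, using a strain chosen for its alteration in DNA repair or cell cycle control.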

[3] = NCI Yeast Anticancer Drug Screen. Data for the sgs1 strain (AID 173);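 further: 0% = growth of vehicle-only control cultures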; settings: S. cerevisiae sgs1 mutant, stronger effect = higher value
Summary of the method: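 Vehicle-treated cultures served as reference for growth inhibition of a yeast strain altered in DNA damage repair or cell cycle control after compound exposure.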

[4] = NCI Yeast Anticancer Drug Screen. Data for the mlh1 rad18 strain (AID 175); settings: S. cerevisiae mlh1 rad18 strain growth inhibition, stronger effect = higher value
Summary of the method: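 Inhibition values reflect reduced growth of mutant yeast versus vehicle-treated controls following compound exposure; the mutations affect DNA damage repair.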

[5] = NCI Yeast Anticancer Drug Screen. Data for the rad18 strain (AID 177); settings: S. cerevisiae rad18 mutant growth inhibition, stronger effect = higher value
Summary of the method: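 Steps: expose repair-mutant yeast to compound; measure growth; express as inhibition relative to vehicle control.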

[6] = NCI Yeast Anticancer Drug Screen. Data for the rad52 strain (AID 147);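 further: 0% = growth of vehicle-treated control cultures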; settings: S. cerevisiae rad52 mutant growth inhibition, stronger effect = higher value
Summary of the method: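 Inhibition of yeast growth, referenced to vehicle controls, was the measured output for a strain with defective DNA damage repair.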

[7] = NCI Yeast Anticancer Drug Screen. Data for the wt1 strain (AID 149);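 further: 0% = growth of vehicle-treated wt1 cultures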; settings: S. cerevisiae wt1 strain (SPY 50644) growth inhibition, stronger effect = higher value
Summary of the method: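 Measured: growth of wt1 yeast under compound versus vehicle treatment, reported as inhibition.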

[8] = NCI Yeast Anticancer Drug Screen. Data for the rad50EPP+ strain (AID 151);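 further: 0% = growth of vehicle-treated control cultures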; settings: S. cerevisiae rad50 mutant strain, stronger effect = higher value
Summary of the method: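 Genetically defined yeast (rad50EPP+, DNA damage repair alteration) is grown with compound, and inhibition of growth is expressed relative to vehicle-treated controls.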

[9] = NCI Yeast Anticancer Drug Screen. Data for the mgt1 strain (AID 153); settings: S. cerevisiae mgt1 mutant growth inhibition, stronger effect = higher value
Summary of the method: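 In the mgt1 strain, test compounds were added and growth inhibition was determined relative to vehicle-treated controls.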

[10] = NCI Yeast Anticancer Drug Screen. Data for the rad50 strain (AID 155);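 further: 0% = growth of vehicle-only cultures of the same strain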; settings: S. cerevisiae rad50 strain growth inhibition, stronger effect = higher value
Summary of the method: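 Growth of the mutant yeast was measured after compound exposure and referenced to vehicle-treated cultures.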

[11] = NCI Yeast Anticancer Drug Screen. Data for the mec2-1 strain (AID 157); settings: S. cerevisiae mec2-1 strain, stronger effect = higher value
Summary of the method: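 Each compound was tested on mec2-1 yeast, a strain altered in DNA damage repair or cell cycle control. Growth inhibition is reported relative to vehicle.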

[12] = NCI Yeast Anticancer Drug Screen. Data for the rad14 strain (AID 159);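 further: 0% = growth of vehicle-treated control cultures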; settings: S. cerevisiae rad14 strain growth inhibition, stronger effect = higher value
Summary of the method: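 Here, inhibition of yeast growth was measured after compound exposure, using a strain with a genetic defect in DNA damage repair and vehicle-treated cultures as the reference.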

[13] = NCI Yeast Anticancer Drug Screen. Data for the sgs1 mgt1 strain (AID 161);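 further: 0% = growth of cultures given vehicle only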; settings: S. cerevisiae sgs1 mgt1 strain, stronger effect = higher value
Summary of the method: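 Read-out: growth inhibition vs vehicle controls. Cells: mutant yeast strain deficient in DNA damage repair.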

[14] = NCI Yeast Anticancer Drug Screen. Data for the CLN2oe strain (AID 163);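 further: 0% = growth of vehicle-only control cultures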; settings: S. cerevisiae CLN2oe strain, stronger effect = higher value
Summary of the method: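 First, the altered yeast strain was treated with each compound; second, its growth was measured; finally, inhibition was derived by comparison with vehicle controls.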

[15] = NCI Yeast Anticancer Drug Screen. Data for the cln2 rad14 strain (AID 165);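 further: 0% = growth equal to vehicle treated cultures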; settings: S. cerevisiae cln2 rad14 strain, stronger effect = higher value
Summary of the method: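 Test compounds were added to cln2 rad14 yeast cultures; inhibition of growth was then determined by comparison with vehicle treatment.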

[16] = NCI Yeast Anticancer Drug Screen. Data for the bub3 strain (AID 167); settings: S. cerevisiae bub3 mutant strain, stronger effect = higher value
Summary of the method: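 Whole-cell yeast assay. The mutant strain was incubated with compounds, and growth inhibition was determined by comparison with vehicle-treated cells.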

[17] = at 5.0 µM (retest, dose inferred, filed as 0.5)
[18] = at 50.0 µM (retest, dose inferred, filed as 5.0)

Measured: growth inhibition

COC(=O)C1=C(C(=O)OC)C2OC1c1cc3ccccc3cc12
inactive: [1]; at 1.2 µM 13% | [1]; at 3.7 µM 29% | [2]; at 1.2 µM 19% | [2]; at 3.7 µM 35% | [3]; at 1.2 µM 24% | [3]; at 3.7 µM 45% | [5]; at 1.2 µM 50% | [5]; at 3.7 µM 60%
active: [1]; at 11.0 µM 76% | [1]; at 33.0 µM 99% | [1]; at 100.0 µM 99% | [2]; at 11.0 µM 85% | [2]; at 33.0 µM 99% | [2]; at 100.0 µM 99% | [3]; at 11.0 µM 89% | [3]; at 33.0 µM 99% | [3]; at 100.0 µM 99% | [4]; [17] 96% | [4]; [18] 99% | [4]; at 50.0 µM 99.5% | [5]; at 11.0 µM 92% | [5]; at 33.0 µM 98% | [5]; at 100.0 µM 99%

Oc1c(Br)cc(Br)cc1Br
52% (inactive) and 99.5% (active): [11]; at 50.0 µM
35% (inactive) and 97% (active): [4]; [18]
66.5% (inactive) and 99% (active): [10]; at 50.0 µM
49% (inactive) and 98.4% (active): [15]; at 50.0 µM
inactive: [6]; at 1.2 µM 5% | [6]; at 3.7 µM 2% | [6]; at 11.0 µM 3% | [6]; at 33.0 µM 30% | [7]; at 1.2 µM -4% | [7]; at 3.7 µM -7% | [7]; at 11.0 µM 2% | [7]; at 33.0 µM 37% | [8]; at 1.2 µM 3% | [8]; at 3.7 µM 12% | [8]; at 11.0 µM 30% | [8]; at 33.0 µM 60% | [9]; at 1.2 µM 12% | [9]; at 3.7 µM 1% | [9]; at 11.0 µM 24% | [9]; at 33.0 µM 52% | [10]; at 1.2 µM 10% | [10]; at 3.7 µM 4% | [10]; [17] 41% and -1% | [10]; at 11.0 µM 5% | [10]; at 33.0 µM 41% | [11]; at 1.2 µM -1% | [11]; at 3.7 µM -7% | [11]; [17] 25% and 4% | [11]; at 11.0 µM 1% | [11]; at 33.0 µM 38% | [12]; at 1.2 µM -2% | [12]; at 3.7 µM 3% | [12]; at 11.0 µM 0% | [12]; at 33.0 µM 36% | [13]; [17] 7% | [14]; at 1.2 µM -14% | [14]; at 3.7 µM 7% | [14]; at 11.0 µM -1% | [14]; at 33.0 µM 21% | [15]; [17] 47% and -11% | [16]; at 1.2 µM -5% | [16]; at 3.7 µM 18% | [16]; [17] 40% and 0% | [16]; at 11.0 µM 24% | [16]; at 33.0 µM 39% | [1]; at 1.2 µM -8% | [1]; at 3.7 µM -9% | [1]; at 11.0 µM -8% | [1]; at 33.0 µM 26% | [2]; at 1.2 µM -3% | [2]; at 3.7 µM -19% | [2]; at 11.0 µM -9% | [2]; at 33.0 µM 22% | [3]; at 1.2 µM 13% | [3]; at 3.7 µM 12% | [3]; at 11.0 µM 6% | [3]; at 33.0 µM 37% | [4]; [17] 41% and 15% | [5]; at 1.2 µM 7% | [5]; at 3.7 µM 1% | [5]; at 11.0 µM 3% | [5]; at 33.0 µM 32%
44% (inactive) and 99% (active): [11]; [18]
54% (inactive) and 98% (active): [10]; [18]
59.5% (inactive) and 98.7% (active): [13]; at 50.0 µM
active: [6]; at 100.0 µM 88% | [7]; at 100.0 µM 91% | [8]; at 100.0 µM 88% | [9]; at 100.0 µM 82% | [10]; at 100.0 µM 91% | [11]; at 100.0 µM 86% | [12]; at 100.0 µM 77% | [13]; [18] 79% and 99% | [14]; at 100.0 µM 89% | [15]; [18] 87% and 99% | [16]; [18] 86% and 98% | [16]; at 50.0 µM 70.3% and 99.2% | [16]; at 100.0 µM 87% | [1]; at 100.0 µM 84% | [2]; at 100.0 µM 78% | [3]; at 100.0 µM 88% | [5]; at 100.0 µM 88%
59.6% (inactive) and 99% (active): [4]; at 50.0 µM

CC(Cc1ccccc1)N(C)Cc1nc(C2CCC([N+](=O)[O-])O2)no1 (centres undefined)
inactive: [6]; at 1.2 µM 6% | [6]; at 3.7 µM 14% | [6]; at 11.0 µM 22% | [6]; at 33.0 µM 53% | [7]; at 1.2 µM -1% | [7]; at 3.7 µM 0% | [7]; at 11.0 µM 2% | [7]; at 33.0 µM 3% | [7]; at 100.0 µM 8% | [8]; at 1.2 µM 5% | [8]; at 3.7 µM 14% | [8]; at 11.0 µM 27% | [8]; at 33.0 µM 44% | [8]; at 100.0 µM 42% | [9]; at 1.2 µM 1% | [9]; at 3.7 µM -1% | [9]; at 11.0 µM 13% | [9]; at 33.0 µM 25% | [9]; at 100.0 µM 49% | [10]; at 1.2 µM 4% | [10]; at 3.7 µM 10% | [10]; [17] 17% | [10]; at 11.0 µM 10% | [10]; at 33.0 µM 46% | [11]; at 1.2 µM 4% | [11]; at 3.7 µM 2% | [11]; [17] 18% | [11]; at 11.0 µM 4% | [11]; at 33.0 µM 17% | [11]; at 50.0 µM 66% | [11]; at 100.0 µM 33% | [12]; at 1.2 µM 5% | [12]; at 3.7 µM 14% | [12]; at 11.0 µM 45% | [13]; [17] 35% | [14]; at 1.2 µM -1% | [14]; at 3.7 µM 1% | [14]; at 11.0 µM 8% | [14]; at 33.0 µM 48% | [15]; [17] 5% | [16]; at 1.2 µM 0% | [16]; at 3.7 µM 9% | [16]; [17] -16% | [16]; at 11.0 µM 20% | [16]; at 33.0 µM 54% | [1]; at 1.2 µM 0% | [1]; at 3.7 µM 3% | [1]; at 11.0 µM 9% | [1]; at 33.0 µM 27% | [1]; at 100.0 µM 34% | [2]; at 1.2 µM -1% | [2]; at 3.7 µM -3% | [2]; at 11.0 µM 2% | [2]; at 33.0 µM 14% | [2]; at 100.0 µM 17% | [3]; at 1.2 µM -26% | [3]; at 3.7 µM 5% | [3]; at 11.0 µM 20% | [3]; at 33.0 µM 50% | [3]; at 100.0 µM 67% | [4]; [17] 47% | [5]; at 1.2 µM 14% | [5]; at 3.7 µM 36% | [5]; at 11.0 µM 69%
active: [6]; at 100.0 µM 84% | [10]; [18] 95% | [10]; at 50.0 µM 84.7% | [10]; at 100.0 µM 81% | [11]; [18] 98% | [12]; at 33.0 µM 70% | [12]; at 100.0 µM 93% | [13]; [18] 99% | [13]; at 50.0 µM 85.3% | [14]; at 100.0 µM 93% | [15]; [18] 94% | [15]; at 50.0 µM 88% | [16]; [18] 100% | [16]; at 50.0 µM 90% | [16]; at 100.0 µM 79% | [4]; [18] 97% | [4]; at 50.0 µM 80.2% | [5]; at 33.0 µM 86% | [5]; at 100.0 µM 95%

Reference: PubChem BioAssay (NCI)
